Inconclusive results are not listed. Calls of active or inactive are those of the source. Calls come from the whole dose curve; as a rule, active = well fitted curve in the direction sought with a large enough effect; inconclusive = small, poorly fitted or top-dose-only effect, or another doubt; inactive = no such curve, though single readings can be large; an effect the other way counts as inactive or inconclusive.
How the values were obtained:
[1] = qHTS of pediatric cancer cell lines to identify multiple opportunities for drug repurposing: Primary screen for DAOY cells (AID 1347090); note: series mostly up to about 46 µM; nearly all actives have a fitted effect of over 55% in size
How it was run: (§1)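 Cell viability, CellTiter-Glo luminescence; 500-1,000 cells/well, 8- or 11-point titration, 48 h compound exposure at 37 degrees C, 5% CO2. Controls: DMSO neutral, bortezomib 2.3 µM final as positive.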

[2] = qHTS of pediatric cancer cell lines to identify multiple opportunities for drug repurposing: Primary screen for SJ-GBM2 cells (AID 1347091)
How it was run: as §1

[3] = qHTS of pediatric cancer cell lines to identify multiple opportunities for drug repurposing: Primary screen for A673 cells (AID 1347092); note: nearly all actives have a fitted effect of over 45% in size
How it was run: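 Luminescence from CellTiter-Glo, taken after 15 min at room temperature, served as the proxy for metabolically active cells following 48 h treatment. Both potency and efficacy were taken from curves fitted to the titration data.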

[4] = qHTS of pediatric cancer cell lines to identify multiple opportunities for drug repurposing: Primary screen for SK-N-MC cells (AID 1347093); note: series mostly up to about 46 µM
How it was run: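 Metabolically active cells were quantified by ATP-dependent luminescence (CellTiter-Glo, 15 min at room temperature) following 48 h treatment. Cells had been plated at 500-1,000 per well and settled for 5 h beforehand.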

[5] = qHTS of pediatric cancer cell lines to identify multiple opportunities for drug repurposing: Primary screen for BT-37 cells (AID 1347094); note: series mostly up to about 57 µM
How it was run: (§2)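 Readout: CellTiter-Glo luminescence, 48 h treatment. Controls DMSO (neutral) and bortezomib 2.3 µM final (positive). Potency and efficacy taken from primary-screen concentration-response curves.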

[6] = qHTS of pediatric cancer cell lines to identify multiple opportunities for drug repurposing: Primary screen for NB-EBc1 cells (AID 1347095)
How it was run: as §2

[7] = qHTS of pediatric cancer cell lines to identify multiple opportunities for drug repurposing: Primary screen for U-2 OS cells (AID 1347096); note: nearly all actives have a fitted effect of over 50% in size
How it was run: (§3)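 Cells (500-1,000/well) rested 5 h, then received compounds for 48 h; metabolically active cells were measured by CellTiter-Glo luminescence. Final concentrations spanned up to 46 µM (MIPE, 11-point) or 0.59 nM-46 µM (NPC, 8-point) in primary screens, 11-point in follow-ups.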

[8] = qHTS of pediatric cancer cell lines to identify multiple opportunities for drug repurposing: Primary screen for Saos-2 cells (AID 1347097); note: nearly all actives have a fitted effect of over 40% in size
How it was run: as §2

[9] = qHTS of pediatric cancer cell lines to identify multiple opportunities for drug repurposing: Primary screen for SK-N-SH cells (AID 1347098); note: nearly all actives have a fitted effect of over 65% in size
How it was run: as §3

[10] = qHTS of pediatric cancer cell lines to identify multiple opportunities for drug repurposing: Primary screen for NB1643 cells (AID 1347099); note: nearly all actives have a fitted effect of over 50% in size
How it was run: as §2

Measured: outcome

CC(=O)OC(C)OC(=O)C(C)c1ccc(-c2ccccc2)c(F)c1 (stereo not given)
inactive: all assays above

CN1Cc2c(N)cccc2C(c2ccccc2)C1 (stereo not given)
inactive: all assays above

— PubChem BioAssay (NCATS)
